# Measured values from the supplement of paper PMC8728848.
# About 410 targets per protein were measured; listed, in parts, are those with the strongest signals and a random draw of the rest.
# B1: Epa12 (Candida glabrata) (protein)
# chain: MGSSHHHHHHSSGLVPRGSHMLEPDNSLQIFDSFLSNPSKYPLGCSPKITNPKKGLSMELYSYPYRKKGSHPCWDPAYLDPNFPRVGYKKNKLIARVDGVSGDINFNFHPKRQCTPIADYLPPNFNYNEPITTTNFTMLLYGYFKPKVTGLHTFDISADDLLFMNFGAGNAFDCCRRDSTADTFGNYVAWAIWGRRIVRNKLTVRLDKGIYYPLRLFFNNRDYYGQMRLTFKTEHGSERITDFSDYFFSVDDTSEGCPGLITYESECADVKSSTVLETDYITIQAEKE
# Assays:
# Assay in all cases: glycan array binding signal (z-score within array); higher = stronger binding
# Conditions in all cases: glycan notation: IUPAC condensed, linker removed
# [1] = target: Fuc(a1-2)Gal(b1-4)Fuc(a1-3)]GlcNAc(b1-2)Man(a1-3)[Fuc(a1-2)Gal(b1-4)[Fuc(a1-3)]GlcNAc(b1-2)Man(a1-6)]Man(b1-4)GlcNAc(b1-4)GlcNAc
# Outline: (§1)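 Glycan array binding is given as a within-array Z-score, which can be read as non-binding when negative. The arrays, 3228 of them, came from the Consortium for Functional Glycomics database and were retained only where the protein sequence was available. Z-scores were averaged across arrays of the same protein sequence at different concentrations or buffers and across linkers.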
# [2] = target: Fuc(a1-2)[Gal(a1-4)]Gal(b1-4)GlcNAc
# Outline: as §1
# [3] = target: Fuc(a1-2)[GalNAc(a1-3)]Gal(b1-3)GlcNAc(b1-3)GalNAc
# Outline: as §1
# Fuc(a1-4)GlcNAc = target: Fuc(a1-4)GlcNAc
# Outline: as §1
# Gal(a1-3)Gal(b1-3)GlcNAc = target: Gal(a1-3)Gal(b1-3)GlcNAc
# Outline: as §1
# [4] = target: Gal(a1-3)Gal(b1-3)GlcNAc(b1-2)Man
# Outline: as §1
# [5] = target: Gal(a1-3)Gal(b1-3)GlcNAc(b1-6)GalNAc
# Outline: as §1
# [6] = target: Gal(a1-3)Gal(b1-4)GlcNAc(b1-2)Man(a1-3)[Gal(a1-3)Gal(b1-4)GlcNAc(b1-2)Man(a1-6)]Man(b1-4)GlcNAc(b1-4)GlcNAc
# Outline: as §1
# [7] = target: Gal(a1-3)Gal(b1-4)[Fuc(a1-3)]GlcNAc(b1-2)Man(a1-3)[Gal(a1-3)Gal(b1-4)[Fuc(a1-3)]GlcNAc(b1-2)Man(a1-6)]Man(b1-4)GlcNAc(b1-4)GlcNAc
# Outline: as §1
# [8] = target: Gal(a1-3)[Gal(a1-4)]Gal(b1-4)GlcNAc
# Outline: as §1
# Gal(a1-4)Gal(b1-4)Gal = target: Gal(a1-4)Gal(b1-4)Gal
# Outline: as §1
# Gal(a1-4)Gal(b1-4)GlcNAc = target: Gal(a1-4)Gal(b1-4)GlcNAc
# Outline: as §1
# [9] = target: Gal(a1-4)Gal(b1-4)GlcNAc(b1-2)Man(a1-3)[Gal(a1-4)Gal(b1-4)GlcNAc(b1-2)Man(a1-6)]Man(b1-4)GlcNAc(b1-4)GlcNAc
# Outline: as §1
# [10] = target: Gal(a1-4)Gal(b1-4)GlcNAc(b1-3)Gal(b1-4)Glc
# Outline: as §1
# Gal(a1-4)GlcNAc = target: Gal(a1-4)GlcNAc
# Outline: as §1
# Gal(b1-2)Gal = target: Gal(b1-2)Gal
# Outline: as §1
# Gal(b1-3)Gal(b1-4)GlcNAc = target: Gal(b1-3)Gal(b1-4)GlcNAc
# Outline: as §1
# Gal(b1-3)GalNAc = target: Gal(b1-3)GalNAc
# Outline: as §1
# [11] = target: Gal(b1-3)GalNAc(a1-3)[Fuc(a1-2)]Gal(b1-4)GlcNAc
# Outline: as §1
# [12] = target: Gal(b1-3)GlcNAc(a1-3)Gal(b1-4)GlcNAc
# Outline: as §1
# [13] = target: Gal(b1-3)GlcNAc(b1-3)Gal(b1-4)GlcNAc(b1-2)Man(a1-3)[Gal(b1-3)GlcNAc(b1-3)Gal(b1-4)GlcNAc(b1-2)Man(a1-6)]Man(b1-4)GlcNAc(b1-4)GlcNAc
# Outline: as §1
# [14] = target: Gal(b1-3)GlcNAc(b1-6)GalNAc
# Outline: as §1
# [15] = target: Gal(b1-3)[Fuc(a1-4)]GlcNAc(b1-3)Gal(b1-4)[Fuc(a1-3)]GlcNAc
# Outline: as §1
# Gal(b1-4)Glc6S = target: Gal(b1-4)Glc6S
# Outline: as §1
# [16] = target: Gal(b1-4)GlcNAc(a1-6)Gal(b1-4)GlcNAc
# Outline: as §1
# [17] = target: Gal(b1-4)GlcNAc(b1-2)Man(a1-3)Man(b1-4)GlcNAc(b1-4)GlcNAc
# Outline: as §1
# [18] = target: Gal(b1-4)GlcNAc(b1-2)Man(a1-3)[Gal(b1-4)GlcNAc(b1-2)Man(a1-6)]Man(b1-4)GlcNAc(b1-4)GlcNAc
# Outline: as §1
# [19] = target: Gal(b1-4)GlcNAc(b1-2)Man(a1-3)[Man(a1-6)]Man(b1-4)GlcNAc(b1-4)GlcNAc
# Outline: as §1
# [20] = target: Gal(b1-4)GlcNAc(b1-2)Man(a1-6)Man(b1-4)GlcNAc(b1-4)GlcNAc
# Outline: as §1
# [21] = target: Gal(b1-4)GlcNAc(b1-2)Man(a1-6)[GlcNAc(b1-2)Man(a1-3)]Man(b1-4)GlcNAc(b1-4)GlcNAc
# Outline: as §1
binder,measurement,setting,value
B1,glycan array binding signal (z-score),[1],-0.132
same,glycan array binding signal (z-score),[2],4.84
same,glycan array binding signal (z-score),[3],-0.345
same,glycan array binding signal (z-score),Fuc(a1-4)GlcNAc,-0.241
same,glycan array binding signal (z-score),Gal(a1-3)Gal(b1-3)GlcNAc,1.71
same,glycan array binding signal (z-score),[4],3.52
same,glycan array binding signal (z-score),[5],4.44
same,glycan array binding signal (z-score),[6],2.04
same,glycan array binding signal (z-score),[7],-0.179
same,glycan array binding signal (z-score),[8],1.17
same,glycan array binding signal (z-score),Gal(a1-4)Gal(b1-4)Gal,-0.269
same,glycan array binding signal (z-score),Gal(a1-4)Gal(b1-4)GlcNAc,3.53
same,glycan array binding signal (z-score),[9],0.51
same,glycan array binding signal (z-score),[10],1.9
same,glycan array binding signal (z-score),Gal(a1-4)GlcNAc,5.7
same,glycan array binding signal (z-score),Gal(b1-2)Gal,0.125
same,glycan array binding signal (z-score),Gal(b1-3)Gal(b1-4)GlcNAc,3.49
same,glycan array binding signal (z-score),Gal(b1-3)GalNAc,0.135
same,glycan array binding signal (z-score),[11],-0.255
same,glycan array binding signal (z-score),[12],-0.242
same,glycan array binding signal (z-score),[13],-0.34
same,glycan array binding signal (z-score),[14],-0.093
same,glycan array binding signal (z-score),[15],-0.311
same,glycan array binding signal (z-score),Gal(b1-4)Glc6S,3.51
same,glycan array binding signal (z-score),[16],3.61
same,glycan array binding signal (z-score),[17],-0.259
same,glycan array binding signal (z-score),[18],0.425
same,glycan array binding signal (z-score),[19],-0.214
same,glycan array binding signal (z-score),[20],-0.206
same,glycan array binding signal (z-score),[21],-0.119
